Here are results for 3 compounds from PubChem BioAssay AID588651 (The Scripps Research Institute Molecular Screening Center, 2011).

Values without a mark were called inactive. Cut-off read from the data, not from the text of the source: active = inhibition above about 65%; inactive = the rest.

This test has as its system Fam108b. The test can be described thus: Fam108b inhibitors and proteome off-target selectivity – biochemical, gel-based ABPP, recombinant soluble Fam108b, HTS hits, complex proteome, late-stage follow-up (AID 588651).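 Note: Fam108b spiked into mouse brain membrane proteome.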 The conditions noted are these: FP-rhodamine labeling in proteome, at 20 µM, hits give high values.
With `Cc1ccccc1N1C(=O)/C(=C/c2ccco2)C(=O)NC1=S`, the inhibition (commonly the drop in the measured response relative to a control, in per cent) was 0%.

With `NC(Cc1cc(O)c(O)cc1O)C(=O)O` (stereo not drawn), the inhibition is 0%.

For `C[n+]1c(-c2ccccc2)c2cc(N)ccc2c2ccc(N)cc21`, the inhibition was 0%.
